Most compounds without a hit are left out; they make up all but 6.9% or so of the library.
IL1B secr inh = inflammasome signaling inhibition, IL-1 beta readout. THP-1 LPS/ATP IL-1B secretion, AlphaLISA, 16 h; active compounds read low. activity change, % at 57.5 µM. 360,000 tested, 4.7% active; in the data active means activity change below about -50%; inconclusive means mostly about -30% to -49%; further: on the % scale 0 is the no-effect control and ±100 the full control effect
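THP-1 cells pretreated 1 hr with compounds (up to 57.5 uM final), then stimulated with LPS (250 ng/mL final) plus ATP (1.25 mM final); secreted IL-1B measured by AlphaLISA after 16 hr, decreased signal indicating inhibition.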
SW480 rerep = DNA re-replication induction in SW480 cells; Potency, µM (series often up to 46.1 µM), without a hit: top-dose re-replication activation, usual class: activators; SW480 DNA re-replication, Hoechst DNA content imaging, 48 h; AID 624297; 340,000 tested, 1.8% active; further: potency means the concentration at half of the fitted maximal effect; % of control where 0% means no effect; nearly all actives have a fitted effect of over 55% in size
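First, 250 cells per well were seeded. Next, compound or vehicle (23 nL) was pinned in, plates sat 48 hr at 37 C. Finally Hoechst was added for 40 min before fluorescence scanning.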
Vif-APOBEC3F blk = blocks the Vif interaction with APOBEC3F; HeLa A3F-eYFP + Vif (tagged APOBEC3F with the HIV-1 protein that degrades it), YFP fluorescence increase; Potency, µM (top dose mostly 46.1 µM), inactives show top-dose activity, negative = active; 390,000 tested, 0.2% active; AID 602313; further: potency means the concentration at half of the fitted maximal effect; % of control where 0% means no effect; nearly all actives have a fitted effect of over 65% in size
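HeLa cells stably expressing Vif plus C-terminally eYFP-tagged A3F were seeded, incubated overnight at 37 deg C, dosed with compound, incubated overnight again at 37 deg C. Yellow fluorescence (Ex 488/Em 500-530) reported blocked Vif-mediated A3F-eYFP degradation.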
Vif-APOBEC3G blk = Vif-A3G binding inhibition; HeLa A3G-eYFP + Vif (tagged APOBEC3G with the HIV-1 protein that degrades it), YFP fluorescence, overnight; Potency, µM (doses to about 46.1 µM), for the others: top-dose activity, negative = active, hits mostly inhibitors; AID 602310; Q9HC16; 410,000 tested, 0.076% active; further: potency means the concentration at half of the fitted maximal effect; on the % scale 0 is the no-effect control and ±100 the full control effect; nearly all actives have a fitted effect of over 60% in size
Target sequence (Q9HC16 whole entry, looked up): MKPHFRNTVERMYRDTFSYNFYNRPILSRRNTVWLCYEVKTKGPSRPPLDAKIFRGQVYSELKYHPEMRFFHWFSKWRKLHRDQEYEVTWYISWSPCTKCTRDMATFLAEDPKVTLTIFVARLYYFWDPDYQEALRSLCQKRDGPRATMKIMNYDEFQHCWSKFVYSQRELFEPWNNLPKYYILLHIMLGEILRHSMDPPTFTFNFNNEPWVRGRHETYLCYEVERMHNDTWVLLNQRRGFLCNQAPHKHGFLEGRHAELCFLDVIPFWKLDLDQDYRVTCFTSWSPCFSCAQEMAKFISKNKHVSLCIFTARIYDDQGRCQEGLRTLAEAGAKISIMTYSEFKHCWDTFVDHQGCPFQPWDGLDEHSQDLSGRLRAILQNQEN
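HeLa cells stably expressing Vif and C-terminally eYFP-tagged A3G, seeded overnight at 37 deg C, then exposed to compound by pintool overnight at 37 deg C. Rise in yellow fluorescence (Ex 488/Em 500-530, Acumen) marks blocked Vif-driven A3G degradation.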
MCF10A rereplic = inducers of DNA re-replication in MCF 10A breast cells; MCF 10A DNA re-replication, Hoechst nuclear intensity, 48 h; Potency, µM (highest dose often 46.1 µM), without a hit: top-dose activity, positive = re-replication, actives largely listed as activators; 350,000 tested, 2.9% active; further: potency means the concentration at half of the fitted maximal effect; % of control where 0% means no effect; nearly all actives have a fitted effect of over 50% in size
Giardia kill = Giardia lamblia killing | Giardia lamblia trophozoite viability | activity change, % at 7.66 µM, hits read low | 340,000 tested, 0.15% active | AID 540267; in the data active means activity change below about -80%; inconclusive means between about -30% and that limit;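 further: parasites exposed to compound for two days anaerobically before the ATP read; on the % scale 0 is the no-effect control and ±100 the full control effect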
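ATP-content bioluminescence gauges trophozoite survival. Cells (100/well) receive compound and incubate anaerobically for 48 hrs at 37 deg C; detection reagent follows for 15-30 min at room temperature.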
* hit, by the source's call; ? = inconclusive; . = no result given. Unless noted, the call rests on the fitted dose curve; in most records, active means well fitted curve in the direction sought with a large enough effect; inconclusive means small, poorly fitted or top-dose-only effect, or another doubt; inactive means no such curve, though single readings can be large; an effect the other way counts as inactive or inconclusive.

SMILES	IL1B secr inh	SW480 rerep	Vif-APOBEC3F blk	Vif-APOBEC3G blk	MCF10A rereplic	Giardia kill
COc1cc(NC(=O)N2CCN(c3cc(-c4noc(C)n4)ccc3C)CC2)cc(OC)c1OC	.	.	1.5%	1.3%	.	.
COc1ccc(/C=N/NC(=O)c2ccc(Br)cc2)c(OC)c1	3.9	7.3%	-0.7%	-1.2%	0.7%	10.0
COc1ccccc1N(C(=O)c1snc(C(N)=O)c1N)C(C(=O)NCc1ccccc1)c1ccc(C)o1 (centres undefined)	-72.9*	11.7%	-0.1%	-4.7%	?	10.5
O=C1C=C(Nc2ccccc2)c2ccccc2C1=O	10.5	2.59µM*	16.1%	-16.5%	5.8µM*	-29.1
CCC[N+](C)(C)c1ccc(/C=C/c2ccnc3ccccc23)cc1	.	.	.	8.7%	.	.
OCCNCc1cc(Br)ccc1OCc1ccc(F)cc1	-80.7*	-13.0%	-1.3%	-3.9%	0.3%	8.6
O=S(=O)(CCNCCc1ccccc1)NCc1ccccc1	-6.6	33.0%	0.4%	-4.0%	-5.2%	14.1
COc1cccc(N(C(=O)c2snc(C(N)=O)c2N)C(C(=O)NCc2ccccc2)c2ccc(O)cc2)c1 (centres undefined)	-53.0*	21.4%	11.3%	0.4%	21.2%	10.5
Cc1cc(C)c2cc(C#N)c(N3CCCN(C(=S)NCCCN(C)C)CC3)nc2c1	-55.7*	?	6.8%	-1.7%	7.31µM*	-4.4
O=C(NCC(c1cccs1)N1CCOCC1)c1cccc(S(=O)(=O)Nc2ccc(F)cc2)c1 (centres undefined)	38.2	-10.4%	1.9%	0.8%	11.5%	-8.2
COc1cc(NC(=O)CSc2nnc3c4ccccc4n(C)c3n2)cc(OC)c1OC	.	.	.	.	.	16.0
CCOC(=O)C1=C(CSc2nc3ccccc3s2)NC(=O)NC1c1cc(C)ccc1C (centres undefined)	?	18.4µM*	-1.1%	-6.2%	?	1.6
Cc1cc(C(=O)Nc2ccc(OCc3ccccc3)cc2)c(C)o1	-60.1*	-4.5%	12.3%	0.7%	2.2%	-18.6
O=C1C=C(Nc2ccccc2)C(=O)c2ccccc21	-0.3	?	2.9%	-9.9%	3.7%	-23.8
O=C(Nc1cc(Cl)ccc1Cl)C1(c2cccs2)CCOCC1	.	.	-6.5%	0.8%	.	.
COc1ccccc1N1CCN(C(=O)Cn2ncc3c(=O)oc4ccccc4c32)CC1	.	.	-10.2%	2.0%	.	.
Cc1cccc(-c2noc(CNC(=O)c3ccoc3C)n2)c1	-2.5	27.0%	?	-18.2%	20.6µM*	0.5
CCc1ccc2oc(-c3cc(NC(=O)c4cc([N+](=O)[O-])ccc4N4CCOCC4)ccc3Cl)nc2c1	.	.	-1.9%	-5.8%	.	.
CSCC(C)N1CCC(CO)(CCc2ccccc2)CC1 (centres undefined)	-17.9	1.8%	22.0%	4.0%	3.9%	-1.7
COc1ccc(N(C(=O)c2snc(C(N)=O)c2N)C(C(=O)NCc2ccc(F)cc2)c2ccc(O)cc2)cc1 (centres undefined)	-88.0*	?	2.8%	-4.5%	-47.4%	17.0
Fc1ccc(COc2ccccc2CNCc2ccncc2)cc1	-4.2	-5.1%	-1.6%	1.4%	11.8%	-14.9
S=C(NCCc1ccc(Cl)cc1)NC1CCCCC1	-94.1*	17.7%	-4.9%	6.5%	?	-4.8
Oc1c(C(c2ccccc2F)N2CCCCC2)sc2nc(-c3ccco3)nn12 (centres undefined)	.	.	1.6%	-2.7%	.	.
CCOC(=O)c1c(C)[nH]c(C(=O)CSc2nnc(-c3ccncc3)n2CC)c1C	?	?	-1.7%	-3.9%	27.0%	38.0
COc1ccc(C(C)(C)C)cc1NC(=O)c1[nH]c(C)c(C(C)=O)c1C	-2.4	?	1.6%	-7.4%	18.4µM*	0.5
SMILES	IL1B secr inh	SW480 rerep	Vif-APOBEC3F blk	Vif-APOBEC3G blk	MCF10A rereplic	Giardia kill
O=C(Nc1ccc(OCc2cc(=O)n3c4c(sc3n2)CCCC4)cc1)c1ccc(F)cc1	.	.	-9.8%	0.6%	.	.
CCC(=O)OCOc1ccc(/C=C2/CCC(CN(C)C)C2=O)cc1 (centres undefined)	-0.6	11.6µM*	0.3%	-8.4%	?	1.2
COc1cc(C(=O)CC2(O)C(=O)N(Cc3ccccc3Cl)c3ccccc32)cc(OC)c1OC (centres undefined)	.	.	-5.5%	-2.4%	.	.
NC(=O)c1nsc(C(=O)N(c2ccccc2F)C(C(=O)NCc2ccccc2)c2ccc(O)cc2)c1N (centres undefined)	-101.5*	-0.7%	4.4%	0.6%	?	-8.7
Cc1nc2c(c(C)c1CCC(=O)N1CCN(c3ccccc3)CC1)c(=O)n(C)c(=O)n2C	.	.	-20.7%	7.1%	.	.
Cc1ccc(S(=O)(=O)Nn2cnnc2)cc1	-28.9	-14.5%	-12.6%	3.6%	-0.8%	12.6
COc1ccccc1CN(Cc1ccco1)c1cnc(S(C)(=O)=O)nc1C(=O)Nc1cc(C)ccc1C	.	.	2.1%	2.0%	.	.
CC(=O)S[C@@H]1CC2=CC(=O)CC[C@]2(C)[C@H]2CC[C@@]3(C)[C@@H](CC[C@@]34CCC(=O)O4)[C@H]12	-56.1*	?	7.4%	3.5%	-14.2%	-0.5
CCCCCn1c(CCNC(=O)CCC)nc2ccccc21	32.7	-14.6%	0.0%	-0.5%	1.7%	-3.8
CCN(CC1CCCN(CCc2cccc(F)c2)C1)C(=O)c1cc2ccccc2o1 (centres undefined)	-88.0*	?	0.9%	-0.2%	12.2%	7.3
CCn1cc(CNC(=O)c2cc(COc3ccc(F)cc3Cl)on2)cn1	-21.5	18.4µM*	0.9%	-8.3%	?	-22.5
CCN(CC)c1ccc2cc(-c3nc4sc5c(c4c(=O)[nH]3)CCC(C(C)(C)C)C5)c(=O)oc2c1 (centres undefined)	.	.	?	10µM*	.	.
CC[C@]1(c2ccccc2C)ON(c2ccccc2C(F)(F)F)C1=O	-2.0	-0.4%	12.5%	-16.4%	29.7%	-3.4
CC1CC(NC(=O)c2cc3c(=O)n4ccccc4nc3n2C)CC(C)(C)C1 (centres undefined)	-27.7	10µM*	5.1%	3.1%	10.3µM*	6.2
CCOc1ccccc1N1CC(c2nc3ccccc3n2CCOc2ccc(OC)cc2)CC1=O (centres undefined)	.	.	-7.8%	-8.4%	.	.
COc1ccccc1C(CNC(=O)c1cccc(NS(=O)(=O)c2ccc(C)c(F)c2)c1)N1CCCC1 (centres undefined)	?	-6.8%	-7.7%	-6.8%	2.6%	-1.4
Cc1ccc(Cn2c(=N)n(CC(=O)c3ccccc3)c3ccccc32)cc1	-82.4*	?	-8.2%	2.0%	?	-8.1
COc1ccc2sc(-c3ccccc3OC)c(-c3ccc(O)cc3)c2c1	-2.5	1.7%	6.0%	-14.5%	16.4µM*	16.2
O=C(Nc1cc(Cl)ccc1Cl)c1cc(S(=O)(=O)NCCc2ccccc2)ccc1F	.	.	4.0%	-15.1%	.	.
